Measurements as given in PubChem BioAssay (NCI).
About 79,000 compounds went through this panel and 15% of them were active in at least one assay; those are over-represented in the sample as a whole. Calls of active or inactive are those of the source. No stated cut-off is given here; in the data, active means growth inhibition above about 70%; inactive means the rest.

Tests used:
[1] = NCI Yeast Anticancer Drug Screen. Data for the rad50 strain (AID 155);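 further: 0% = growth of vehicle-only cultures of the same strain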; conditions: S. cerevisiae rad50 strain growth inhibition; at 50.0 µM; active compounds read high
Method in brief: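 Readout: growth inhibition relative to vehicle-treated cultures. Compound exposure was carried out in a genetically defined yeast strain deficient in DNA damage repair.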

[2] = NCI Yeast Anticancer Drug Screen. Data for the mec2-1 strain (AID 157); conditions: S. cerevisiae mec2-1 strain, at 50.0 µM, active compounds read high
Method in brief: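 Compounds were applied to mec2-1 yeast cells. Their growth was then compared with that of vehicle-treated cultures to give growth inhibition.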

[3] = NCI Yeast Anticancer Drug Screen. Data for the sgs1 mgt1 strain (AID 161);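 further: 0% = growth of cultures given vehicle only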; conditions: S. cerevisiae sgs1 mgt1 strain, at 50.0 µM, active compounds read high
Method in brief: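 Compounds are added to genetically altered yeast, and growth is compared with cultures given vehicle alone to give percent inhibition.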

[4] = NCI Yeast Anticancer Drug Screen. Data for the cln2 rad14 strain (AID 165);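 further: 0% = growth equal to vehicle treated cultures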; conditions: S. cerevisiae cln2 rad14 strain, at 50.0 µM, active compounds read high
Method in brief: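 Strain: cln2 rad14 yeast, altered in cell cycle control and DNA damage repair. Read-out: growth inhibition vs vehicle.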

[5] = NCI Yeast Anticancer Drug Screen. Data for the bub3 strain (AID 167); conditions: S. cerevisiae bub3 mutant strain, at 50.0 µM, active compounds read high
Method in brief: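 Readout: yeast growth inhibition, expressed relative to vehicle-only wells. The test organism is a mutant strain from a panel with lesions in DNA repair or checkpoint genes.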

[6] = NCI Yeast Anticancer Drug Screen. Data for the mlh1 rad18 strain (AID 175); conditions: S. cerevisiae mlh1 rad18 strain growth inhibition; at 50.0 µM; active compounds read high
Method in brief: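 A repair-deficient yeast strain is exposed to test compound, and growth is scored relative to vehicle-treated controls.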

Measured: growth inhibition

c1ccc2c(c1)nc1n2CC2(CS1)CSc1nc3ccccc3n1C2
inactive: [1] -8.65% | [2] 2.1% | [3] -7.15% | [4] -25.8% | [5] -13.4% | [6] -3.1%

CC1=C(C(=O)Nc2cc(F)c(F)cc2F)C(c2cccc([N+](=O)[O-])c2)C(C(=O)Nc2ccccc2C(F)(F)F)=C(C)N1 (stereo unspecified)
inactive: [1] 20.4% | [2] 21.8% | [3] 8.4% | [4] 2.15% | [5] 9.75% | [6] -2.65%

c1cc2c(cc1CC1CO1)OCO2 (stereo unspecified)
inactive: [1] -12.2% | [2] -11.7% | [3] 0.85% | [4] -18.4% | [5] -22.5% | [6] 15%

C/C(=N/OC1=CC(=O)CC(C)(C)C1)c1ccccc1
inactive: [1] 1.8% | [2] 0.8% | [3] 0.3% | [4] -52.9% | [5] 24.1% | [6] 0.6%

O=C1c2cc(Cl)ccc2OCC1Cl (stereo unspecified)
inactive: [1] 37.5% | [2] 22.2% | [3] 14.6% | [4] -25.6% | [5] 18.7% | [6] 7.4%

Cc1onc(-c2c(F)cccc2Cl)c1C(=O)OCc1c(F)cccc1Cl
inactive: [1] 6.8% | [2] -2.15% | [3] 20.9% | [4] 11.5% | [5] 25.1% | [6] 24.5%

CN(C)CCNc1ccc2nnn3c4ccccc4c(=O)c1c23
inactive: [1] 32.5% | [2] 7.45% | [3] 11.2% | [4] 29.7% | [5] 3% | [6] 25.5%

O=C1OC(/C=C/c2ccccc2)=NC/1=C\c1ccccc1Cl
inactive: [1] 29.8% | [2] 15.4% | [3] 35% | [4] 21.6% | [5] 17.4% | [6] 20.4%

Cc1cn(CCCCCCCCCCCCOc2c3occc3cc3ccc(=O)oc23)c(=O)[nH]c1=O
inactive: [1] 20.1% | [2] 4.6% | [3] -3.5% | [4] 23.2% | [5] -2.35% | [6] 19.6%

N#C/C(=C\NC(N)=S)c1nc2ccccc2s1
inactive: [1] -18.1% | [2] 7.15% | [3] -15.8% | [4] 24.8% | [5] -4.25% | [6] -11.7%

CCn1c2ccc([N+](=O)[O-])cc2c2c([N+](=O)[O-])c(NC=O)ccc21
inactive: [1] 12.2% | [2] 15.2% | [3] -4.55% | [4] 17.6% | [5] 13.8% | [6] 28.2%

CC(=O)c1ccncc1
inactive: [1] -38.2% | [2] -0.7% | [3] 6.65% | [4] -27.4% | [5] -1.6% | [6] 20.6%

COc1ccc(CC2CCCNC2C(=O)O)cc1 (stereo unspecified)
inactive: [1] -1.65% | [2] -13.2% | [3] -3.55% | [4] -38.7% | [5] -16.6% | [6] 10.8%

CCOC(Cn1ncc(C#N)c1N)OCC
inactive: [1] -13.7% | [2] -7.75% | [3] -25.5% | [4] -15.9% | [5] -5.95% | [6] 5.65%

COc1ccc(/C=C2\N=C(N3CCOCC3)NC2=O)cc1
inactive: [1] -4.15% | [2] 7.25% | [3] 10.4% | [4] -13.8% | [5] -3.4% | [6] -43.8%

CS(=O)CCN=Cc1ccc(N=Nc2ccc(O)cc2)cc1 (stereo unspecified)
inactive: [1] 5.8% | [2] 1.65% | [3] -0.85% | [4] -33.4% | [5] 13.5% | [6] 2.65%

Fc1ccc(N=Cc2ccc(C=Nc3ccc(F)cc3)cc2)cc1
inactive: [1] 20.9% | [2] 30.1% | [3] 18.7% | [4] 10.2% | [5] 38% | [6] 27.2%

Cc1ccc(S(=O)(=O)c2c(N)c3nc4ccccc4n3c3nc4ccccc4nc23)cc1
inactive: [1] 21.4% | [2] -10.3% | [3] -5.2% | [4] 25.7% | [5] -0.45% | [6] 13.1%

CS(=O)(=O)OC1C(O)C(O)OC(CO)C1O (stereo unspecified)
inactive: [1] -18.4% | [2] 12.9% | [3] 4.5% | [4] -49.7% | [5] 5.75% | [6] 7.7%

CNCCC(C(=O)O)c1ccccc1 (stereo unspecified)
inactive: [1] -12.1% | [2] -7.25% | [3] 9.15% | [4] -28.2% | [5] -2.6% | [6] 9.1%

COc1cc([N+](=O)[O-])c(C=O)c(C(=O)O)c1OC
inactive: [1] 6.5% | [2] -1.85% | [3] -10.3% | [4] 13.7% | [5] 1.75% | [6] 4.9%

COc1ccc(C(=O)C(C(=O)C(=O)NCCCNC(=O)C(=O)C(C(=O)c2ccc(OC)cc2)c2ccc(OC)cc2)c2ccc(OC)cc2)cc1 (stereo unspecified)
inactive: [1] -11.9% | [2] -25.6% | [3] -7.1% | [4] 13.8% | [5] -9.25% | [6] -10.7%

CC(=O)OC1CC2C=CC1C2 (stereo unspecified)
inactive: [1] -3.55% | [2] -3.8% | [3] 3.6% | [4] 1.65% | [5] 15.4% | [6] -7.7%

COC(=O)c1nnn(-c2ccc(Cl)cc2C)c1N
inactive: [1] -17.8% | [2] -1.95% | [3] 16.7% | [4] 29.7% | [5] -15.6% | [6] 21.2%

NS(=O)(=O)/C=C(\Cl)c1ccccc1
inactive: [1] 1.7% | [2] 2.15% | [3] 2.95% | [4] -16.6% | [5] 12.2% | [6] -0.55%

CC(=O)Oc1cc(OC(C)=O)c2c(c1C)CC[C@@H]1[C@@H]2CC[C@]2(C)[C@@H](OC(C)=O)CC[C@@H]12
inactive: [1] 18.1% | [2] 10.1% | [3] -0.25% | [4] -17% | [5] -5.3% | [6] 34.3%

Cc1cc(C(=O)O)c(C(=O)O)c(=O)[nH]1
inactive: [1] 0.6% | [2] 5.8% | [3] 0.3% | [4] 7.1% | [5] -1.05% | [6] -13.9%

CC(C)(C)C(=O)CN
inactive: [1] -19.4% | [2] -10.1% | [3] -9.55% | [4] -71% | [5] 11% | [6] -2.65%

COc1ccccc1N=NNc1ccc(S(=O)(=O)NC(C)=O)cc1
inactive: [1] 14.9% | [2] -28.5% | [3] -1.1% | [4] -0.6% | [5] -15% | [6] 0.55%

Clc1cccc(C=NC23CC4CC(CC(C4)C2)C3)c1Cl
inactive: [1] -20.2% | [2] -36.5% | [3] -40.3% | [4] -6% | [5] -22.6% | [6] -10.2%

NC(=O)Cc1cc2c(cc1CO)OCO2
inactive: [1] 3.85% | [2] 1.8% | [3] 2.45% | [4] 7.9% | [5] -13.3% | [6] 5.55%

O=c1cc(NC(c2ccccc2)c2ccccc2)[nH]c(=O)[nH]1
inactive: [1] -5.25% | [2] 22.1% | [3] 8.95% | [4] -10.4% | [5] 19.1% | [6] 27.6%

O=S1(=O)OCCOS(=O)(=O)C1S(=O)(=O)c1cccc2ccccc12
inactive: [1] -19.2% | [2] -5.95% | [3] 12.8% | [4] -8.7% | [5] -2.95% | [6] 27%

COc1cc2c(cc1OC)C(Cc1ccccc1CCCl)=NCC2
inactive: [1] 15.1% | [2] 8.65% | [3] -31.8% | [4] -1.8% | [5] -24.7% | [6] 2.45%

CCN(CC)C(=O)Cc1c(C(=O)N(CC)CC)c(=O)nc2sccn12
inactive: [1] -27.2% | [2] -15.8% | [3] -30.8% | [4] -23.3% | [5] -25% | [6] -43.6%

CCC(C(=O)O)c1cccc2c(C)ccc(C)c12 (stereo unspecified)
inactive: [1] 8.25% | [2] 3.55% | [3] 21.4% | [4] 23.2% | [5] 7.7% | [6] 8.15%

C[C@@H](CC(=O)O)OC1OC(COC(=O)C(C)(C)C)C(OC(=O)C(C)(C)C)C(OC(=O)C(C)(C)C)C1OC(=O)C(C)(C)C (stereo partly specified)
active: [6] 85.8%
inactive: [1] 4.25% | [2] -45.1% | [3] -17.7% | [4] 7% | [5] -15.5%

Cc1cc(Br)cc(C)c1NC(=O)C(=O)C1C(=O)C(CC2C(=O)c3ccccc3C2=O)C(=O)CC1(C)C (stereo unspecified)
inactive: [1] 36.1% | [2] 22.9% | [3] 0.75% | [4] -5.7% | [5] 4.35% | [6] 16.4%

Cc1cccc(CSc2nc(N)nc3ncn(C4CC(O)C(CO)O4)c23)n1 (stereo unspecified)
inactive: [1] -20.9% | [2] 3.5% | [3] 10.7% | [4] -48.2% | [5] 2.05% | [6] -19.6%

COc1ccc(C(=O)CC(=O)CCC(=O)Nc2ccc(Cl)cc2Cl)cc1
inactive: [1] 26.4% | [2] 19.1% | [3] 20.9% | [4] 19.8% | [5] 8.2% | [6] 7.75%

CCC(C(N)C(=O)O)C(F)(F)F (stereo unspecified)
inactive: [1] -19.4% | [2] -32.1% | [3] 1.4% | [4] 4.25% | [5] -22.1% | [6] -6.55%
